Source: the supplement of paper PMC12669797
“And” between values parts separate entries of the source, which are not always exact repeats. Equal entries are not always repeated. Structures can show the parent of a compound that is named as a salt. ± gives the standard deviation of the averaged measurements.

Columns and labels:
ES2 = assay: cell viability relative to DMSO control (MTS) (fraction of DMSO control); higher = more viable cells / less growth inhibition; settings: 10 µM; 48 h
Procedure, shortened: (§1)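 Viability values are fractions of the vehicle-treated control. They come from an MTS assay run per the manufacturer's instructions on TOV-21G and ES2 clear cell carcinoma cells, seeded at 5000 cells per well in 96-well plates. Each compound of a 367-member […] library was added at 10 µM final after 24 h of growth, and the readout was taken after a further 48 h.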

TOV-21G = assay: as above; settings: 10 µM; 48 h
Procedure, shortened: as §1

`O=C1C(SCCO)=C(SCCO)C(=O)c2ccccc21` gave a cell viability (ES2) of 0.962 and a cell viability (TOV-21G) of 0.861.
`c1ccc2c(-c3cnn4cc(-c5ccc(N6CCNCC6)cc5)cnc34)ccnc2c1` showed a cell viability (ES2) of 0.267 and a cell viability (TOV-21G) of 0.344.
`Cn1cnc2c(NCc3ccccc3)nc(NCCO)nc21` [Olomoucine] gave a cell viability (ES2) of 1.25 ± 0.25 and a cell viability (TOV-21G) of 1.27 ± 0.17.
Compound `CSc1ccc(/C=C2/C(C)=C(CC(=O)O)c3cc(F)ccc32)cc1` [Sulindac sulfide] has a cell viability (ES2) of 1.38 and a cell viability (TOV-21G) of 1.3.
With `NC(=O)c1ccc2nc(-c3ccc(Oc4ccc(Cl)cc4)cc3)[nH]c2c1` [Chk2 inhibitor II] the cell viability (ES2) was 1.23 and the cell viability (TOV-21G) was 1.1.
`COc1cc(/C=C(\C#N)C(N)=O)cc(CSc2nc3ccccc3s2)c1O` gave a cell viability (ES2) of 0.978 ± 0.072 and a cell viability (TOV-21G) of 1.067 ± 0.0093.
In the case of `COc1cc2c(cc1OC)-c1[nH]nc(Nc3cccc(F)c3)c1C2` [PDGF receptor tyrosine kinase inhibitor IV], the cell viability (ES2) is reported as 0.288 and the cell viability (TOV-21G) is reported as 0.297.
For `O=c1c(-c2ccc(O)cc2)coc2cc(O)cc(O)c12` [Genistein], the cell viability (ES2) was 1.31 and the cell viability (TOV-21G) was 0.988.
In the case of `CSCC[C@H](NC(=O)c1ccc(NC[C@@H](N)CS)cc1-c1ccccc1)C(=O)O`, the cell viability (ES2) is reported as 1.55 and the cell viability (TOV-21G) is reported as 1.
`COC(=O)Nc1nc2cc(C(=O)c3cccs3)ccc2[nH]1` [Nocodazole] gave a cell viability (ES2) of 0.451 and a cell viability (TOV-21G) of 0.464.
`CC(C)c1ccc2c(c1)c(SC(C)(C)C)c(CC(C)(C)C(=O)O)n2Cc1ccc(Cl)cc1` was tested, and the cell viability (ES2) was 1.06 and the cell viability (TOV-21G) was 0.959.
In the case of `Nc1nc(Nc2ccc(S(N)(=O)=O)cc2)nn1C(=S)Nc1c(F)cccc1F` [Cdk1/2 inhibitor III], the cell viability (ES2) is reported as 0.687 and the cell viability (TOV-21G) is reported as 0.665.
With `COc1c(C=O)c(O)cc2c1C(=O)c1ccccc1C2=O` [Damnacanthal] the cell viability (ES2) was 1.05 ± 0.021 and the cell viability (TOV-21G) was 0.974 ± 0.19.
For `N#CCCc1ccc2c(c1)-c1[nH]c3ccc([N+](=O)[O-])cc3c1CC(=O)N2` [Alsterpaullone, 2-cyanoethyl], the cell viability (ES2) was 0.893 and the cell viability (TOV-21G) was 0.778.
`Cn1c(=O)c2nc[nH]c2n(C)c1=O` [Theophylline] showed a cell viability (ES2) of 0.452 and a cell viability (TOV-21G) of 0.772.
`COc1cc(O)c(CC=C(C)C)c(O)c1C(=O)/C=C/c1ccc(O)cc1` [Xanthohumol] was tested, and the cell viability (ES2) was 1.07 and the cell viability (TOV-21G) was 1.01.
With `Cc1cc(N)c2ccccc2[n+]1CCCCCCCCCC[n+]1c(C)cc(N)c2ccccc21` [Dequalinium] the cell viability (ES2) was 0.383 and the cell viability (TOV-21G) was 0.42.
With `CN(C)CCCCC(=O)Nc1ccc(NC(=S)NC(=O)c2ccc(C(C)(C)C)cc2)cc1` [Tenovin-6] the cell viability (ES2) was 0.406 and the cell viability (TOV-21G) was 0.274.
`CC#C[C@]1(O)CC[C@H]2[C@@H]3CCC4=CC(=O)CCC4=C3[C@@H](c3ccc(N(C)C)cc3)C[C@@]21C` [Mifepristone] gave a cell viability (ES2) of 1.04 and a cell viability (TOV-21G) of 0.846.
`C1=Cc2nc1cc1nc(c(-c3ccccc3)c3ccc(cc4ccc([nH]4)c2-c2ccccc2)[nH]3)C=C1` showed a cell viability (ES2) of 0.908 and a cell viability (TOV-21G) of 1.19.
In the case of `Cc1nc2c(O)cccc2c(=O)[nH]1`, the cell viability (ES2) is reported as 1.04 and the cell viability (TOV-21G) is reported as 0.856.
`C#Cc1cccc(Nc2ncnc3cc(OCCOC)c(OCCOC)cc23)c1` [erlotinib] showed a cell viability (ES2) of 0.7 and a cell viability (TOV-21G) of 0.487.
Work on `CCCCC(=O)Oc1ccccc1C(=O)O` [Valeryl salicylate] yielded a cell viability (ES2) of 0.917 and a cell viability (TOV-21G) of 1.01.
`COc1cccc2c1C(=O)c1c(O)c3c(c(O)c1C2=O)C[C@@](O)(C(=O)CO)C[C@@H]3O[C@H]1C[C@H](N)[C@H](O)[C@H](C)O1` [Doxorubicin, HCl] showed a cell viability (ES2) of 0.312 and a cell viability (TOV-21G) of 0.403.
For `O=C(NCc1ccccc1)c1csc(Nc2ccncn2)n1` [Thiazovivin], the cell viability (ES2) was 0.941 and the cell viability (TOV-21G) was 1.04.
`O=c1c2ccccc2[nH]c(=S)n1CCN1CCC(=C(c2ccc(F)cc2)c2ccc(F)cc2)CC1` [Diacylglycerol kinase inhibitor II] showed a cell viability (ES2) of 1.09 and a cell viability (TOV-21G) of 1.13.
For `CC[C@@]1(O)C[C@H](O[C@H]2C[C@H](N(C)C)[C@H](O[C@H]3C[C@H](O)[C@H](O[C@H]4CCC(=O)[C@H](C)O4)[C@H](C)O3)[C@H](C)O2)c2c(cc3c(c2O)C(=O)c2c(O)cccc2C3=O)[C@H]1C(=O)OC` [Aclarubicin], the cell viability (ES2) was 0.6 and the cell viability (TOV-21G) was 0.385.
`O=C(Nc1cccc2cccnc12)c1ccc(N2C(=O)[C@@H]3[C@H](C2=O)[C@@H]2C=C[C@H]3C2)cc1` [IWR-1-endo] gave a cell viability (ES2) of 0.998 and a cell viability (TOV-21G) of 0.582.
In the case of `CCNCCCNCCCCNCCCNCC` [N1,N12-Diethylspermine (BESpm)], the cell viability (ES2) is reported as 1 and the cell viability (TOV-21G) is reported as 0.731.
In the case of `O=C([O-])c1ccccc1O.[Na+]` [Sodium salicylate], the cell viability (ES2) is reported as 0.785 and the cell viability (TOV-21G) is reported as 1.27.
For `C[C@]1(c2nc3c(C(N)=O)cccc3[nH]2)CCCN1` [ABT-888 (Veliparib)], the cell viability (ES2) was 0.897 and the cell viability (TOV-21G) was 0.892.
For `O=C1Nc2ccc(I)cc2/C1=C\c1cc(Br)c(O)c(Br)c1` [RAF1 kinase inhibitor I], the cell viability (ES2) was 1.1 and the cell viability (TOV-21G) was 1.03.
`CCCCCCCC(=O)OCCOC(=O)CCCCCCC` [Dioctanoylglycol] gave a cell viability (ES2) of 1.3 and a cell viability (TOV-21G) of 0.996.
With `CC[n+]1c(/C=C/N(C)c2ccccc2)n(-c2ccccc2)c2ccc(-c3nc4ccccc4s3)cc21` [Akt Inhibitor IV] the cell viability (ES2) was 0.308 and the cell viability (TOV-21G) was 0.218.
`C=CCc1cccc(/C=N/NC(=O)CN2CCN(Cc3ccccc3)CC2)c1O` showed a cell viability (ES2) of 0.787 and a cell viability (TOV-21G) of 0.821.
`CCn1cc(C(=O)O)c(=O)c2ccc(C)nc21` [Nalidixic acid] was tested, and the cell viability (ES2) was 0.981 and the cell viability (TOV-21G) was 1.12.
Work on `CC[C@H](C)C(=O)O[C@H]1C[C@@H](C)C=C2C=C[C@H](C)[C@H](CC[C@@H]3C[C@@H](O)CC(=O)O3)[C@H]21` [Lovastatin] yielded a cell viability (ES2) of 0.595 and a cell viability (TOV-21G) of 0.792.
Compound `CC(C)CC(NC(=O)CNC(=O)OCc1ccccc1)C(=O)NC(Cc1ccccc1)C(=O)CCl` (centres undefined) has a cell viability (ES2) of 0.398 and a cell viability (TOV-21G) of 0.479.
In the case of `CNC(=O)c1ccccc1Sc1ccc2c(/C=C/c3ccccn3)n[nH]c2c1` [Axitinib], the cell viability (ES2) is reported as 0.917 and the cell viability (TOV-21G) is reported as 0.841.
`CC(C)c1cc(/C=C(\C#N)C(=O)NCCCc2ccccc2)cc(C(C)C)c1O` was tested, and the cell viability (ES2) was 1.3 ± 0.21 and the cell viability (TOV-21G) was 0.938 ± 0.063.
With `NC1=N/C(=C2/CCNC(=O)c3[nH]ccc32)C(=O)N1` [Debromohymenialdisine (DBH)] the cell viability (ES2) was 1.25 and the cell viability (TOV-21G) was 1.12.
`CC(=O)N[C@@H](CS)C(=O)O` [N-Acetyl-L-cysteine] showed a cell viability (ES2) of 1.04 and a cell viability (TOV-21G) of 0.965.
For `Cc1cccc(-c2nn(C(=S)Nc3ccccc3)cc2-c2ccnc3ccccc23)n1`, the cell viability (ES2) was 0.872 and the cell viability (TOV-21G) was 1.01.
Work on `CC(C)C[C@H](NC(=O)[C@H](Cc1ccccc1)NC(=O)c1cnccn1)B(O)O` [bortezomib] yielded a cell viability (ES2) of 0.302 and a cell viability (TOV-21G) of 0.432.
Compound `CCOC(=O)C1=C(C)NC(=S)NC1c1cccc(O)c1` (centres undefined) [Monastrol] has a cell viability (ES2) of 0.884 and a cell viability (TOV-21G) of 0.853.
`C[n+]1cc2c3c(ccc2c2ccc4cc5c(cc4c21)OCO5)OCO3` [Sanguinarine] showed a cell viability (ES2) of 0.385 and a cell viability (TOV-21G) of 0.253.
In the case of `COc1cccc(-c2cc(=O)c3ccccc3o2)c1N`, the cell viability (ES2) is reported as 0.798 and 0.451 and the cell viability (TOV-21G) is reported as 0.852 and 0.84.
`Cc1c[nH]c(/C=C2\C(=O)Nc3ccccc32)c1CCC(=O)O` gave a cell viability (ES2) of 1.1 and a cell viability (TOV-21G) of 1.08.
Work on `CC(=O)N[C@@H](CSC(=O)[C@]1([C@@H](O)C(C)C)NC(=O)[C@H](C)[C@@H]1O)C(=O)O` [Lactacystin] yielded a cell viability (ES2) of 0.637 and a cell viability (TOV-21G) of 0.482.
`CC(C)C[C@@H](C=O)NC(=O)[C@H](CC(C)C)NC(=O)[C@H](CC(C)C)NC(=O)OCc1ccccc1` gave a cell viability (ES2) of 0.298 and a cell viability (TOV-21G) of 0.255.
For `Nc1ncnc2nc(-c3ccc(N4CCOCC4)nc3)cc(-c3cccc(Br)c3)c12`, the cell viability (ES2) was 0.795 and the cell viability (TOV-21G) was 0.484.
`CCCC[C@@H](C)/C=C(C)/C=C(\C)C(=O)NC1=C[C@@](O)(/C=C/C=C/C=C/C(=O)NC2=C(O)CCC2=O)[C@@H]2O[C@@H]2C1=O` [Manumycin A] gave a cell viability (ES2) of 1.06 and a cell viability (TOV-21G) of 1.61.
`CCCCN1C(=O)C2Cc3c([nH]c4ccccc34)C(c3cccc(O)c3)N2C1=O` (centres undefined) gave a cell viability (ES2) of 0.368 and a cell viability (TOV-21G) of 0.46.
In the case of `O=c1cc(-c2ccccc2)oc2cc(O)c(O)c(O)c12` [Baicalein], the cell viability (ES2) is reported as 0.916 and the cell viability (TOV-21G) is reported as 0.821.
Compound `C/C=C/C=C\C=C/C(O)C(C)C(CCC(C)C1OC(=O)C=CC1C)OP(=O)(O)O` (centres undefined) [Cytostatin] has a cell viability (ES2) of 0.34 and a cell viability (TOV-21G) of 0.344.
`Cc1cccc(-c2nn3c(c2-c2ccnc4ccc(C(N)=O)cc24)CCC3)n1` gave a cell viability (ES2) of 0.988 and a cell viability (TOV-21G) of 1.02.
`CC(=O)O[C@H]1C(=O)[C@@]2(C)[C@H]([C@H](OC(=O)c3ccccc3)[C@]3(O)C[C@H](OC(=O)[C@H](O)[C@@H](NC(=O)c4ccccc4)c4ccccc4)C(C)=C1C3(C)C)[C@]1(OC(C)=O)CO[C@@H]1C[C@@H]2O` [Paclitaxel] showed a cell viability (ES2) of 0.467 and a cell viability (TOV-21G) of 1.25.
In the case of `C[C@@H]1C[C@H]2[C@@H]3CCC4=CC(=O)C=C[C@]4(C)[C@@]3(F)[C@@H](O)C[C@]2(C)[C@@]1(O)C(=O)CO` [Dexamethasone], the cell viability (ES2) is reported as 1.01 and the cell viability (TOV-21G) is reported as 1.29.
`CC1(C)CCC(C)(C)c2cc(NC(=O)c3ccc(C(=O)O)cc3)ccc21` [tamibarotene] showed a cell viability (ES2) of 1.16 and a cell viability (TOV-21G) of 1.49.
For `CN(C)CCCN1c2ccccc2Sc2ccc(Cl)cc21` [chlorpromazine hydrochloride], the cell viability (ES2) was 0.947 and the cell viability (TOV-21G) was 0.868.
`O=C(Cc1ccccc1)Nc1c2c(nc3ccccc13)N(Cc1ccccc1)CC2` showed a cell viability (ES2) of 0.96 and a cell viability (TOV-21G) of 0.839.
`CO[C@@]12[C@H](COC(N)=O)C3=C(C(=O)C(C)=C(N)C3=O)N1C[C@@H]1N[C@@H]12` [Mitomycin C] was tested, and the cell viability (ES2) was 0.35 and the cell viability (TOV-21G) was 0.213.
